Holding throughout (test): modulators of BK channel variants, profiling panel, selectivity assay, cell-based, U2OS BacMam, thallium flux, beta subunits (AID 1259406);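 also: initial slope of Thallos dye fluorescence rise after thallium is added; log ratio against the mean of 0.3% DMSO vehicle wells on the same plate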
The test system of assay [1] is F380Y. To be noted: at 30 µM.
The test system of assay [2] is F380Y/beta1. Particulars: at 30 µM.
Assay [3] deals with F380Y/beta2Delta. Particulars: at 30 µM.
For assay [4], the system named is F380Y/beta4. To be noted: at 30 µM.
Assay [5] addresses Calcium-activated potassium channel subunit alpha-1 (Homo sapiens) + Leucine-rich repeat-containing protein 26 (Homo sapiens) (UniProt Q12791+Q2I0M4). Particulars: F380Y/Slo1WT/gamma1, at 30 µM.
In assay [6] the test system is R275C. Particulars: at 30 µM.
Assay [7] concerns R275C/beta1. To be noted: at 30 µM.
The test system of assay [8] is R275C/beta2Delta. To be noted: at 30 µM.
Assay [9] concerns R275C/beta4. To be noted: at 30 µM.
Assay [10] relates to R275C/Slo1WT/beta2. Particulars: at 30 µM.

Unmarked numbers belong to inactive results. Activity calls are given as the source filed them.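 The calls were made as follows: active = thallium flux through the channel raised or lowered by more than 3 SD from vehicle-only wells, actives on both sides; inactive = the rest.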

Chain of Calcium-activated potassium channel subunit alpha-1 (Homo sapiens) + Leucine-rich repeat-containing protein 26 (Homo sapiens) (Q2I0M4 whole entry, looked up, one chain of several): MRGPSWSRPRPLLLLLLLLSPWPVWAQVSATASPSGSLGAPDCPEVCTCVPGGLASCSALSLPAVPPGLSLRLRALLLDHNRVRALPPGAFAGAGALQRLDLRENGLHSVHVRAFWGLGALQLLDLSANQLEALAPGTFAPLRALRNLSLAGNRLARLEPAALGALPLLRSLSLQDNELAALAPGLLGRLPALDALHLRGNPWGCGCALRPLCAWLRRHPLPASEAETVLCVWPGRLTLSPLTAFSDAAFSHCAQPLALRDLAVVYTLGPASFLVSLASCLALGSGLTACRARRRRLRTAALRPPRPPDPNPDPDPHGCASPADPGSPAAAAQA

In the case of `Cc1ccc(C(=O)Cn2cc([N+](=O)[O-])nc2C)cc1`, the log fold change Tl+ flux in [1] was -0.00237; in [2], -0.0164; in assay [3], 0.0463; in assay [4] it was -0.00425; in assay [5] it was -0.043; in [6] it was 0.00593. In addition, the log fold change Tl+ flux was 0.0164 in [7], -0.0174 in [8], 0.0383 in assay [9] and 0.0674 in assay [10].

Take `Cc1nnc(-c2ccccn2)[nH]c1=O`: the log fold change Tl+ flux in assay [1] is -0.0188; in [2], -0.0365; in assay [3], -0.0191; in assay [4], -0.0613; in assay [5], 0.0158; in assay [6], 0.0139. Further, the log fold change Tl+ flux in [7] was -0.0558; in assay [8], 0.00421; in assay [9], -0.00382; in assay [10], 0.0227.

`CCCCCCCCCCCC(=O)N1CC(=O)NC(=O)C1`: the log fold change Tl+ flux in assay [1] was -0.0479; in [2], -0.037; in assay [3], -0.0133; in assay [4] it was -0.0202; in assay [5], 0.0655; in assay [6] it was -0.0151. The log fold change Tl+ flux was -0.0193 in [7], 0.0154 in [8], -0.0342 in assay [9] and 0.0104 in assay [10].

Consider `CC(=O)C1=C(C)Nc2ccccc2S1`, for which the log fold change Tl+ flux was 0.0144 in assay [1]; -0.00709 in [2]; -0.0326 in assay [3]; -0.00774 in assay [4]; -0.000563 in assay [5]; 0.0464 in [6]. Moreover, the log fold change Tl+ flux in assay [7] is -0.0243; in [8], -0.0168; in assay [9] it was -0.00794; in assay [10], 0.0465.

Turning to `CCOC(=O)C1CCCN(C(=O)Nc2c(-c3ccccc3)noc2C)C1` (stereo not given), the log fold change Tl+ flux was 0.0297 in assay [1]; -0.0223 in assay [2]; -0.00149 in [3]; 0.0159 in [4]; 0.00293 in assay [5]; -0.0483 in [6]. The log fold change Tl+ flux in assay [7] is -0.0144; in assay [8], -0.0161; in assay [9], -0.0185; in assay [10], 0.00733.

Take `C=CCNC(SC)=C(C#N)C(N)=O`: the log fold change Tl+ flux in [1] was -0.000365; in assay [2], -0.02; in [3], 0.0377; in assay [4], -0.0612; in [5], 0.0338; in assay [6], -0.0174. Besides, the log fold change Tl+ flux in assay [7] was -0.038; in [8], 0.00669; in [9], -0.0131; in assay [10] it was -0.00229.

`Cc1cc(C(=O)ON=C(N)c2ccc([N+](=O)[O-])o2)no1`: the log fold change Tl+ flux was 0.0152 in assay [1]; 0.0208 in [2]; 0.0122 in [3]; 0.0216 in [4]; 0.00414 in assay [5]; -0.00373 in assay [6]. For the same compound, the log fold change Tl+ flux was 0.00585 in [7], -0.00874 in assay [8], 0.0176 in [9] and -0.0342 in assay [10].

With `Clc1cc(Cl)cc(Nc2ncnc(-n3cccc3)n2)c1`, the log fold change Tl+ flux in assay [1] was 0.0686; in assay [2], 0.0545; in assay [3], 0.0354; in assay [4] it was 0.0368; in assay [5], 0.0181; in [6] it was 0.00673. The log fold change Tl+ flux in assay [7] was 0.00955; in assay [8] it was 0.0395; in assay [9], -0.0107; in assay [10], -0.0692.

With `O=C(Nc1ccc(OC(F)(F)F)cc1)OC1CN(C(c2ccccc2)c2ccccc2)C1`, the log fold change Tl+ flux was -0.0399 in assay [1]; -0.0331 in assay [2]; -0.0434 in assay [3]; -0.154 (active) in [4]; -0.134 (active) in [5]; -0.0449 in assay [6]. For the same compound, the log fold change Tl+ flux in assay [7] is 0.0012; in assay [8] it was -0.0123; in assay [9] it was 0.0956 (active); in assay [10], -0.0244.

Consider `COC(=O)c1sccc1NN=C(C)c1ccc(NC(=O)C(Cl)Cl)cc1`, for which the log fold change Tl+ flux was 0.0593 in [1]; -0.0356 in [2]; 0.0103 in [3]; -0.0317 in assay [4]; 0.0385 in [5]; -0.0133 in assay [6]. Moreover, the log fold change Tl+ flux in [7] is -0.0386; in [8], -0.0375; in assay [9] it was -0.0101; in [10], 0.0362.

Turning to `Cc1cc2c(NC(=O)c3ccccc3C(=O)O)cccc2nn1`, the log fold change Tl+ flux in [1] was -0.0132; in assay [2], 0.714 (active); in assay [3] it was -0.0393; in assay [4], 0.0303; in assay [5] it was 0.0158; in assay [6], 0.0158. Also, the log fold change Tl+ flux is -0.0051 in [7], -0.00027 in assay [8], -0.0138 in assay [9] and -0.00217 in [10].

Take `Cc1cc2nccc(-c3cccnc3)n2n1`: the log fold change Tl+ flux in assay [1] was -0.0198; in assay [2] it was -0.0232; in [3], 0.0219; in assay [4] it was -0.0149; in [5], -0.0534; in [6], 0.00294. Moreover, the log fold change Tl+ flux in assay [7] was -0.00487; in assay [8], -0.00124; in assay [9], 0.00702; in assay [10], -0.00651.

Turning to `O=C(NCc1ccc2c(c1)OCO2)C1CCN(C(=O)OCc2ccccc2)CC1`, the log fold change Tl+ flux in [1] is 0.035; in assay [2], -0.0838 (active); in assay [3] it was -0.059; in assay [4], -0.064; in assay [5], 0.019; in assay [6], 0.0676. For the same compound, the log fold change Tl+ flux in [7] is 0.0117; in [8], -0.0269; in assay [9] it was -0.0162; in assay [10], 0.0194.

The values are drawn from PubChem BioAssay.
